Screening results deposited in PubChem by several laboratories.
BaF3 parental – counter-screen for JAK2V617F inhibitors: parental Ba/F3 viability inhibitors | CellTiter-Glo ATP luminescence | inhibition, % at 5.6 µM | 1.1% of 220,000 active | AID 1486;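 active means inhibition above a per-campaign cutoff, the mean inhibition of all tested compounds plus 3 SD, cut at about 27% in these data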
APP 5UTR inh – APP translation inhibition. SH-SY5Y APP 5'UTR-luciferase reporter, luminescence. inhibition, % at 2 µM. 0.82% of 190,000 active. AID 1285;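 active means inhibition above a set limit, derived from the sample mean plus 3 SD, cut at about 45% in these data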
KLF5 inh – suppresses KLF5 promoter-driven expression | DLD-1 KLF5 promoter-luciferase reporter, luminescence | inhibition, % at 5 µM | 0.23% of 290,000 active;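 active means inhibition above a per-plate limit of that plate's mean compound inhibition plus 3 SD, cut at about 60% in these data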;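 further: higher means less KLF5 promoter-driven luciferase light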
IEC-6 tox – IEC-6 cytotoxicity, counter-screen for KLF5 inhibitors; 0.78% of 290,000 active; inhibition, % at 5 µM; luminescence viability; AID 1825
Ba/F3 V617F tox – lowers viability of Ba/F3 cells expressing EpoR and JAK2V617F | ATP luminescence | inhibition, % at 5.6 µM | 1.1% of 220,000 active | AID 1446;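 active means inhibition above the campaign mean plus 3 SD over all tested compounds, cut at about 24% in these data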;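 further: cytokine-independent growth of Ba/F3 cells driven by EpoR plus mutant JAK2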
IEC-6 tox confirm – IEC-6 cytotoxicity, confirmation assay. IEC-6 rat intestinal epithelial viability, luminescence. shares compounds with IEC-6 tox. 63% of 1,900 active. inhibition, % at 5 µM
Of the large screens only hits and unclear results are named; the others gave an inactive call (follow-up assays come after a bar, where shown). This is a sample that favours compounds with a hit; in the whole collection about 1.8% have one here. Unless noted, no stated cut-off is given here; in the data, active means inhibition above about 22%; inactive means the rest.

CCn1cc(C(=O)NCC(OC)OC)c(=O)c2cc(S(=O)(=O)N3CCC(C)CC3)ccc21	IEC-6 tox 32 (no result: BaF3 parental, APP 5UTR inh, Ba/F3 V617F tox) | IEC-6 tox confirm 25
O=c1[nH]c(-c2ccccn2)nc(C(F)(F)F)c1Br	BaF3 parental 27.6, IEC-6 tox 68.1 | IEC-6 tox confirm 24.4
CCc1nnc(NC(=O)c2cc(Cl)ccn2)s1	IEC-6 tox 30.7 (no result: BaF3 parental, APP 5UTR inh, Ba/F3 V617F tox) | IEC-6 tox confirm inactive
COc1cc(CN2CCN(c3ncccn3)CC2)cc(OC)c1	none (no result: BaF3 parental, APP 5UTR inh, Ba/F3 V617F tox)
Oc1ccccc1/C=N/Nc1nccnc1Cl	none
Oc1ccc(Oc2ccc(Oc3ccc(O)cc3)cc2)cc1	IEC-6 tox 42.2 (no result: BaF3 parental, APP 5UTR inh, Ba/F3 V617F tox) | IEC-6 tox confirm inactive
O=C(N/N=C/c1ccccc1)c1ccc(CN2C(=O)c3cccc4cccc2c34)cc1	none
O=C(N/N=C/c1ccc2c(c1)OCO2)c1cccc(NC(=O)c2ccccc2Cl)c1	IEC-6 tox 36 (no result: BaF3 parental, APP 5UTR inh, Ba/F3 V617F tox) | IEC-6 tox confirm inactive
